From PubChem BioAssay (EPA / NIEHS)
Where “and” joins values, the source holds several entries; their conditions need not be identical. Equal entries are not always repeated. Records with an inconclusive call do not appear. The source holds several records for some structures; these can differ, active in one and inactive in another. Calls of active or inactive are those of the source. Rule for the calls: active = hit-call score of the fitted dose curve at least 0.9, where 1 is the maximum; inconclusive = response in the unintended direction; inactive = score below 0.9.

How the values were obtained:
[1] = target: Estrogen receptor (Homo sapiens) (UniProt P03372); test: NVS_NR_hER: NovaScreen (NVS) Nuclear Receptor Binding Assay for human Estrogen Receptor (ER) (AID 2283348)
Summary of the method: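 Cell-free radioligand binding with protein extracted from MCF7 cells; scintillation counting 18 hours after dosing. Loss of signal versus DMSO baseline read as displacement; primary single-concentration screen at 25 uM in duplicate, actives retested in concentration series.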

[2] = target: Estrogen receptor (Homo sapiens) (UniProt P03372); test: OT_ER_ERaERa_1440: Odyssey Thera (OT) 24-hour HEK293T Protein-Complementation Assay for Estrogen Receptor-alpha/-alpha Homodimer (AID 2283349);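 note: hits raise fluorescence above DMSO for agonists and antagonists alike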
Summary of the method: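 Readout is the rise in mean fluorescence from reporter fragment complementation when ERα LBD (aa 310-547) units dimerize in HEK293T cells. Measured 24 h after dosing and analysed as increase over DMSO control.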

[3] = target: chimpanzee Androgen Receptor (AR), AR (gene 747460) (UniProt O97775); test: NVS_NR_cAR: NovaScreen (NVS) Nuclear Receptor Binding Assay for chimpanzee Androgen Receptor (AR) (AID 2283346);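 note: radioligand displacement from AR measured by scintillation counting in a cell-free assay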
Summary of the method: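 Cell-free radioligand displacement using receptor protein extracted from Sf9/Sf21 cells; bound radioligand measured by scintillation counting 72 hours after chemical dosing. Loss of signal versus DMSO baseline indicates binding; primary screen single-concentration in duplicate at 25 uM, actives followed in concentration series.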

[4] = target: T1, Estrogen receptor (Homo sapiens) + Estrogen receptor beta (Homo sapiens) (UniProt P03372+Q92731); test: OT_ER_ERaERb_0480: Odyssey Thera (OT) 8-hour HEK293T Protein-Complementation Assay for Estrogen Receptor-alpha/-beta Heterodimer (AID 2283352)
Summary of the method: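 Fluorescence increase from reconstituted reporter fragments, quantified by laser scanning cytometer, reflects ER-alpha/ER-beta heterodimer formation in human HEK293T cells. Exposure 8 h; positive-direction fitting against DMSO vehicle.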

[5] = target: T1, Estrogen receptor (Homo sapiens) + Estrogen receptor beta (Homo sapiens); test: OT_ER_ERaERb_1440: Odyssey Thera (OT) 24-hour HEK293T Protein-Complementation Assay for Estrogen Receptor-alpha/-beta Homodimer (AID 2283356);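 note: heteromer of ER alpha and ER beta binding domains; hits raise reporter fluorescence and both agonists and antagonists give an increase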
Summary of the method: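 Fragment complementation between ER alpha (310-547) and ER beta (263-489) ligand-binding domains in HEK293T cells; signal read 24 h post-dosing by laser scanning cytometer. Gain of fluorescence relative to DMSO fitted.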

[6] = target: Estrogen receptor beta (Homo sapiens) (UniProt Q92731); test: OT_ER_ERbERb_0480: Odyssey Thera (OT) 8-hour HEK293T Protein-Complementation Assay for Estrogen Receptor-beta/-beta Homodimer (AID 2283357);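 note: active means signal gain over DMSO baseline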
Summary of the method: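 Readout: increase in mean fluorescence intensity (nucleus for agonists; nucleus plus cytoplasm for antagonists) relative to DMSO, from a reporter-fragment complementation of human ER-beta LBD homodimer in HEK293T cells dosed 8 hours.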

[7] = target: human Thyroid Receptor Alpha (TRa), THRA (gene 7067) (UniProt P10827); test: NVS_NR_hTRa_Antagonist: NovaScreen (NVS) Nuclear Receptor Binding Assay for human Thyroid Receptor Alpha Antagonism (TRa) (AID 2283362);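 note: activity is loss of signal relative to DMSO baseline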
Summary of the method: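 Actives from a duplicate 25 uM single-point screen were retested in concentration series. The cell-free antagonist-format binding assay was read by AlphaLISA chemiluminescence at 1 h, scored as signal loss relative to DMSO.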

NCBI gene 100848466 = test: NVS_NR_bPR: NovaScreen (NVS) Nuclear Receptor Binding Assay for bovine Progextron Receptor (PR) (AID 2283343);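 for AC50: actives lower bound radioligand signal below DMSO meaning displacement of the label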
Summary of the method: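 Bovine uterine membrane preparation, cell-free; radioligand competitive displacement measured by scintillation counting 18 hours after dosing. Loss of signal versus DMSO baseline indicates binding; primary HTS single concentration 25 uM in duplicate, actives followed in concentration series.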

[8] = target: bovine Estrogen Receptor (ER), ESR1 (gene 407238) (UniProt P49884); test: NVS_NR_bER: NovaScreen (NVS) Nuclear Receptor Binding Assay for bovine Estrogen Receptor (ER) (AID 2283345);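 note: actives lower the bound radioligand count which means they displace the ER ligand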
Summary of the method: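 Cell-free radioligand binding with receptor from bovine uterine membranes, read by scintillation counting 18 h after dosing. Loss of specific binding was scored against DMSO; primary screen at 25 uM in duplicate, actives then run as concentration series.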

[9] = target: Bile acid receptor (Homo sapiens) (UniProt Q96RI1); test: NVS_NR_hFXR_Antagonist: NovaScreen (NVS) Nuclear Receptor Binding Assay for human Farnesoid X Receptor Antagonism (FXR) (AID 2283350)
Summary of the method: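 Cell-free TR-FRET ligand-binding read-out on human FXR (NR1H4) in antagonist mode, measured 1 h after dosing. Primary screen in duplicate at 25 uM, actives retested in concentration series; signal loss scored versus DMSO.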

[10] = target: Retinoic acid receptor alpha (Homo sapiens) (UniProt P10276); test: NVS_NR_hRAR_Antagonist: NovaScreen (NVS) Nuclear Receptor Binding Assay for human Retinoic Acid Alpha Receptor Antagonism (RAR) (AID 2283358)
Summary of the method: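 Cell-free TR-FRET binding assay on extracted receptor protein, run in antagonist mode; signal read 2 hours after chemical dosing. Loss of signal was fitted relative to DMSO baseline. Screened at 25 uM in duplicate, actives followed up in concentration series.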

[11] = target: human Peroxisome Proliferator-activated Receptor alpha (PPARa), PPARA (gene 5465) (UniProt Q07869); test: NVS_NR_hPPARa: NovaScreen (NVS) Nuclear Receptor Binding Assay for human Peroxisome Proliferator-activated Receptor alpha (PPARa) (AID 2283359);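 note: activity means loss of TR-FRET signal versus DMSO baseline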
Summary of the method: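 Cell-free binding assay with extracted human protein, read by TR-FRET 1 h after chemical dosing. Loss of signal relative to DMSO baseline indicates binding. Primary screen used duplicate single concentration (25 uM); actives followed up in concentration series.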

[12] = target: Estrogen receptor (Homo sapiens) (UniProt P03372); test: OT_ER_ERaERa_0480: Odyssey Thera (OT) 8-hour HEK293T Protein-Complementation Assay for Estrogen Receptor-alpha/-alpha Homodimer (AID 2283351);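 note: rise in fluorescence from reassembled reporter fragments on ERα LBD homodimer in nucleus or whole cell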
Summary of the method: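 Binding reporter in which dimerisation of ERα LBD (aa 310-547) fusions reconstitutes a fluorescent reporter in HEK293T cells. Compounds incubated 8 h; mean fluorescence intensity increase versus DMSO scored.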

[13] = target: rat Mineralocorticoid Receptor (MR), Nr3c2 (gene 25672) (UniProt P22199); test: NVS_NR_rMR: NovaScreen (NVS) Nuclear Receptor Binding Assay for rat Mineralocorticoid Receptor (MR) (AID 2283355)
Summary of the method: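 Cell-free radioligand binding to MR in adrenalectomized rat brain supernatant, scintillation counted 24 h after dosing. Loss of signal versus DMSO baseline marks displacement. Primary screen in duplicate at 25 uM; actives retested as concentration series.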

PGR (gene 5241) = PGR (gene 5241) (UniProt P06401); test: NVS_NR_hPR: NovaScreen (NVS) Nuclear Receptor Binding Assay for human Progestron Receptor (PR) (AID 2283360)
Summary of the method: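 Cell-free radioligand binding using receptor protein extracted from T47D cells, read by scintillation counting 18 hours after dosing. Loss of signal relative to DMSO baseline indicates displacement; primary screen single concentration 25 uM in duplicate, actives followed in concentration series.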

[14] = target: Androgen Receptor/SRC-1 Co-activator, AR (gene 367) (UniProt P10275); test: OT_AR_ARSRC1_0960: Odyssey Thera (OT) 16-hour HEK293T Protein-Complementation Assay for Androgen Receptor/SRC-1 Co-activator (AID 2283353);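 note: actives raise the signal above DMSO so potency reflects increased AR and SRC-1 complex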
Summary of the method: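 Interaction of AR with SRC-1 was followed by YFP fragment complementation in HEK293T cells after 16 h of dosing. Gain of nuclear-over-cytoplasmic 488 nm fluorescence against DMSO controls defined activity.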

[15] = target: Androgen Receptor/SRC-1 Co-activator, AR (gene 367) (UniProt P10275); test: OT_AR_ARSRC1_0480: Odyssey Thera (OT) 8-hour HEK293T Protein-Complementation Assay for Androgen Receptor/SRC-1 Co-activator (AID 2283354);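 note: hits raise the complementation signal above DMSO so AC50 marks enhancers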
Summary of the method: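 HEK293T cells stably expressing AR and SRC-1 fused to split Venus YFP fragments via (Gly4Ser)2 linkers were read 8 h after compound dosing. Complementation was imaged at 488 and 635nm, and nuclear/cytoplasmic fluorescence ratio (488nm) was taken over ≥400 cells; gain-of-signal versus DMSO.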

[16] = tested on: guinea pig Histamine Receptor (H2), gene 100729734; test: NVS_GPCR_gH2: NovaScreen (NVS) G Protein-Coupled Receptor Assay for guinea pig Histamine Receptor (H2) (AID 2283342)
Summary of the method: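 Radioligand displacement on guinea pig striatal membranes, 1 h after dosing, filter-based scintillation counting; loss of signal versus DMSO. Single-point screen at 25 uM in duplicate, then concentration-response up to 50 uM.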

Measured: AC50

PGR (gene 5241), sequence (P06401 whole entry, looked up): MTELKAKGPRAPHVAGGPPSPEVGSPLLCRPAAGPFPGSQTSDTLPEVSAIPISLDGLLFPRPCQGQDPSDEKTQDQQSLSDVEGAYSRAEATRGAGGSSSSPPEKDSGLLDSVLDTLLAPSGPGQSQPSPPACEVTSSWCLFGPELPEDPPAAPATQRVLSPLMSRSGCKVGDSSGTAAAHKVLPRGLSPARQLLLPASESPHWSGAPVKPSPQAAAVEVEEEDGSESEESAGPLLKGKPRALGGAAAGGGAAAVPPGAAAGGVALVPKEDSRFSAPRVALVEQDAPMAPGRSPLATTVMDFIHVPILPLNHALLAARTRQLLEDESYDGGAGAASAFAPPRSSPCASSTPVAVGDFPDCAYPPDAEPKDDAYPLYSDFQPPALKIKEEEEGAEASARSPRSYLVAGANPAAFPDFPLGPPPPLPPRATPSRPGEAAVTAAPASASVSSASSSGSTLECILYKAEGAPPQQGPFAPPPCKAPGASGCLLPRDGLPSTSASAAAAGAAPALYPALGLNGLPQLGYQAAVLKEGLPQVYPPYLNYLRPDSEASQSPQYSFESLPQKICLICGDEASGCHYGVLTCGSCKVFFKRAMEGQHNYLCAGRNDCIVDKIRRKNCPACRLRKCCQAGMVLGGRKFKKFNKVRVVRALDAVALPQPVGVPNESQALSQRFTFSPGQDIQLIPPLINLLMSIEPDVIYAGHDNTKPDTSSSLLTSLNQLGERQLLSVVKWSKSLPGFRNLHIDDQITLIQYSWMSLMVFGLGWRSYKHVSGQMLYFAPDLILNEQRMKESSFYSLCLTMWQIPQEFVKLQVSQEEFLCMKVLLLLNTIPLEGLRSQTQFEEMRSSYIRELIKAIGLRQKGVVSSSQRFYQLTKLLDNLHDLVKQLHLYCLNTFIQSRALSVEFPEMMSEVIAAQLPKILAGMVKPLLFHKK
chimpanzee Androgen Receptor (AR), AR (gene 747460), sequence (O97775 whole entry, looked up): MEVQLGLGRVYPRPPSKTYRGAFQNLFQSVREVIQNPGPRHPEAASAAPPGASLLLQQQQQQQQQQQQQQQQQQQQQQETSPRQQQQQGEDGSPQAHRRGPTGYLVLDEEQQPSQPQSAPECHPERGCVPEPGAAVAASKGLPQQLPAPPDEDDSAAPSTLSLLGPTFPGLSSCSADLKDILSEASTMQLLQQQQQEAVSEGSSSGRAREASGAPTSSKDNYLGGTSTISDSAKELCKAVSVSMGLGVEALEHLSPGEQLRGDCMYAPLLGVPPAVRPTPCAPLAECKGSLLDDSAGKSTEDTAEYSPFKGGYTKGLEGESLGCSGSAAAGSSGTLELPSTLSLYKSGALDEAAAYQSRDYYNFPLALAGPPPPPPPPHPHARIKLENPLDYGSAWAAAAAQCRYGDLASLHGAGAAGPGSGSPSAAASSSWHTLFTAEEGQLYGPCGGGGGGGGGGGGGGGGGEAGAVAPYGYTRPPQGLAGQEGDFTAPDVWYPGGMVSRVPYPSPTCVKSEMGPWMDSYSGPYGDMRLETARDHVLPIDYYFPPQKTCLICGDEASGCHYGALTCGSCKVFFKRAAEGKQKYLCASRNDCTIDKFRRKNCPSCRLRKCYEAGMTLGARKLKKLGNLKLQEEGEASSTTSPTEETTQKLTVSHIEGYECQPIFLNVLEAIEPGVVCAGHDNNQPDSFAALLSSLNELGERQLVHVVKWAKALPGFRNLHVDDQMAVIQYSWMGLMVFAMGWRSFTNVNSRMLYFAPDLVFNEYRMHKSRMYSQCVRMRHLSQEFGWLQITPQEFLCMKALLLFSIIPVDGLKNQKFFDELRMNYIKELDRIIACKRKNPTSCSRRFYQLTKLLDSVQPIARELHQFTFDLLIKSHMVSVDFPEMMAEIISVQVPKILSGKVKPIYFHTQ
Estrogen receptor beta (Homo sapiens), sequence (Q92731 whole entry, looked up, the tested form may be a part): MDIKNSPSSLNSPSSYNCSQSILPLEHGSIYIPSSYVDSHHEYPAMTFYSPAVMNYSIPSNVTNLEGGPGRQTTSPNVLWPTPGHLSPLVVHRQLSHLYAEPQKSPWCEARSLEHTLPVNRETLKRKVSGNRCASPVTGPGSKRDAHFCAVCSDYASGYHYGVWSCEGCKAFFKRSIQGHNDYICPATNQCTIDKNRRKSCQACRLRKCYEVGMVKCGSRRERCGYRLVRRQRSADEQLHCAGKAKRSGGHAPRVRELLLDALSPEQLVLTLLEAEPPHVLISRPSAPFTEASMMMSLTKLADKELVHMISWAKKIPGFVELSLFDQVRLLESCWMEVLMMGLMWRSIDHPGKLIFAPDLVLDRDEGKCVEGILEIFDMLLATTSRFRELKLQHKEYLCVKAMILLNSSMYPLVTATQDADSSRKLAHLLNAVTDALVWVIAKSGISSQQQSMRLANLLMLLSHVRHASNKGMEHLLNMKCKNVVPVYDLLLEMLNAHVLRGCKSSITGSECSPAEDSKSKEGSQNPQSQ
human Peroxisome Proliferator-activated Receptor alpha (PPARa), PPARA (gene 5465), sequence (Q07869 whole entry, looked up): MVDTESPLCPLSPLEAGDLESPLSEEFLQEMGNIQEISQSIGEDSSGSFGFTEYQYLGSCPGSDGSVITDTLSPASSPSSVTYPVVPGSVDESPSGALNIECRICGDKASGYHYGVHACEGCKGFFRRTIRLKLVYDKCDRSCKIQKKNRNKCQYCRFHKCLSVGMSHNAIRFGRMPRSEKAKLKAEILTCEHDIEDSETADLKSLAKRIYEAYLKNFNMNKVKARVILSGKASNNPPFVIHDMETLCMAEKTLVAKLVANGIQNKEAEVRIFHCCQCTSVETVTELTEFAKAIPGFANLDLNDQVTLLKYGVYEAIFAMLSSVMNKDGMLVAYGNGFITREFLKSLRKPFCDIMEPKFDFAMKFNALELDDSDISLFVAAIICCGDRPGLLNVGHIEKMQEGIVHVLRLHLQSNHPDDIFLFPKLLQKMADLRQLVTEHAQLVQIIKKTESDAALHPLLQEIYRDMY
rat Mineralocorticoid Receptor (MR), Nr3c2 (gene 25672), sequence (P22199 whole entry, looked up): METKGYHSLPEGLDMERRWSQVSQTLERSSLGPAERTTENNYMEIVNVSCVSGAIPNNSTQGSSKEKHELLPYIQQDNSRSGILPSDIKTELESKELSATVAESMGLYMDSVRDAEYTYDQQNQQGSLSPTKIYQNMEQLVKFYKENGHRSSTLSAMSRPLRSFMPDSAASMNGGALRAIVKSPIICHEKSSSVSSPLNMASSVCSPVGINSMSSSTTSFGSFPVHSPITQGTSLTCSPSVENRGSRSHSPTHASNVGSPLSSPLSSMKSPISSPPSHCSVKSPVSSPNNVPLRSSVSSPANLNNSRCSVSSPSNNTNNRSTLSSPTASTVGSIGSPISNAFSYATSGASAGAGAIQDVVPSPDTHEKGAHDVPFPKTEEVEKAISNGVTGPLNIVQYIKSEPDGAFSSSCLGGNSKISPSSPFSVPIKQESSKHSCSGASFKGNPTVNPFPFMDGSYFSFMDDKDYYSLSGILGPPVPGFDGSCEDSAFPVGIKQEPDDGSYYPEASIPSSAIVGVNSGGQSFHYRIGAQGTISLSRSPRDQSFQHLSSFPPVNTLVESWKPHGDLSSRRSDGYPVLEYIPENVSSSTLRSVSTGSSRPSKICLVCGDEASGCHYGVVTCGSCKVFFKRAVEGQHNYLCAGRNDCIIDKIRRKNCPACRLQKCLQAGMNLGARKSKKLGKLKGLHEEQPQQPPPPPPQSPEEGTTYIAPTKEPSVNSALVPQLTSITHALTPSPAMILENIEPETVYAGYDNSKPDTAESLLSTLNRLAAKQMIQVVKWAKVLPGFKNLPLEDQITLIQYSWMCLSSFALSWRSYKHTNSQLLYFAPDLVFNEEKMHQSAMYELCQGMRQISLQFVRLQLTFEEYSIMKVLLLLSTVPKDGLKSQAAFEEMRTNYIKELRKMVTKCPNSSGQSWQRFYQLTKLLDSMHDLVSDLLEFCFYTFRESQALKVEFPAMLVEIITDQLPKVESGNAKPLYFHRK
Androgen Receptor/SRC-1 Co-activator, AR (gene 367), sequence (P10275 whole entry, looked up, the tested form may be a part): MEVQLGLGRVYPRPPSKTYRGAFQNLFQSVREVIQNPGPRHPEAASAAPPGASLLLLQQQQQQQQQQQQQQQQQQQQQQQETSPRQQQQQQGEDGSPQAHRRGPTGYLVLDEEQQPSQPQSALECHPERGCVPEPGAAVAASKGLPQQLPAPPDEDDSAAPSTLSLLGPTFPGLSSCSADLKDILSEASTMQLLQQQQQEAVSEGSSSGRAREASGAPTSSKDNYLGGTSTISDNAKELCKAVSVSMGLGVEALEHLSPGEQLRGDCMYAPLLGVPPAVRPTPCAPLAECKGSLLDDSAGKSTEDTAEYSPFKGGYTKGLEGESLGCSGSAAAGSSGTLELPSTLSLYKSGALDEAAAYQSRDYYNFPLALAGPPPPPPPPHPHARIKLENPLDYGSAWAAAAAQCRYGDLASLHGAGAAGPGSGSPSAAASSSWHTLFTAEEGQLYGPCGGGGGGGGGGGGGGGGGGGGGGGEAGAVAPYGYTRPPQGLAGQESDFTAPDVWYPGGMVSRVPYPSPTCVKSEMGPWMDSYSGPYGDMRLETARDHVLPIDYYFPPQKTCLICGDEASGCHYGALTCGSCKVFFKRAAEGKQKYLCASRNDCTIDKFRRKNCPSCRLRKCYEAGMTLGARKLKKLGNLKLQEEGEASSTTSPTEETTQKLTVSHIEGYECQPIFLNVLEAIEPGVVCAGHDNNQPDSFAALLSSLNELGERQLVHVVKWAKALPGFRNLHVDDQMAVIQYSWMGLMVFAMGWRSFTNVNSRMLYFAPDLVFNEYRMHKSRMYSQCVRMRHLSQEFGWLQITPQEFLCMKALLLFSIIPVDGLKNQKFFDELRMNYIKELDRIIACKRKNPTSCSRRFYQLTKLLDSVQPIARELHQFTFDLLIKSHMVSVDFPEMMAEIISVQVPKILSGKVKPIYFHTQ

ClC1=C(Cl)[C@]2(Cl)[C@@H]3[C@H]4C[C@H]([C@@H]5O[C@H]45)[C@@H]3[C@@]1(Cl)C2(Cl)Cl
inactive: [1] | [2]

COc1ccc(O)c(C(C)(C)C)c1
inactive: [1]
active: [3] 27.7 µM | [4] 50 µM | [5] 53.1 µM | [6] 31.8 µM | [7] 19.3 µM

O=C(O)C(F)(F)C(F)(F)C(F)(F)C(F)(F)C(F)(F)C(F)(F)C(F)(F)C(F)(F)F
inactive: NCBI gene 100848466 | [8] | [1] | [2] | [9] | [4] | [5] | [6] | [10] | [11]

C[C@]12CCC(=O)C=C1CC[C@@H]1[C@@H]2CC[C@]2(C)C(=O)CC[C@@H]12
active: NCBI gene 100848466 12.8 µM | [8] 25 µM | [3] 0.182 µM | [1] 38.5 µM | [9] 1.35 µM | [13] 0.0845 µM | PGR (gene 5241) 8.27 µM
inactive: [1] | [12] | [4] | [5] | [6]

CCOC(=O)C(O)(c1ccc(Cl)cc1)c1ccc(Cl)cc1
active: [3] 6.34 µM | [14] 37 µM | [15] 66.7 µM
inactive: [1] | [2] | [4] | [5] | [6]

CCC(=O)O[C@H]1CC[C@H]2[C@@H]3CCC4=CC(=O)CC[C@]4(C)[C@H]3CC[C@]12C
active: [3] 0.801 µM | [1] 14 µM | [15] 29.9 nM [middle of 6 runs] | [13] 0.517 µM | [5] 14.9 µM and 12.4 µM and 14.7 µM | [6] 12.2 µM and 4.06 µM and 12.3 µM | PGR (gene 5241) 1.04 µM
inactive: [8] | [3] | [1] | [4] | [5] | [6]

Nc1ccc(-c2ccc(N)cc2)cc1
inactive: [1] | [2] | [4] | [5] | [6]
active: [3] 19.9 µM

CCC(C)(c1ccc(O)cc1)c1ccc(O)cc1
inactive: [16] | [8] | [3] | [13] | [11]
active: NCBI gene 100848466 8.47 µM | [8] 341 nM [middle of 4 runs] | [3] 19.7 µM | PGR (gene 5241) 10.2 µM

Cc1cc(-c2ccc(N)c(C)c2)ccc1N
active: [8] 0.0481 µM | [3] 888 nM and 16 µM | [1] 0.0153 µM
inactive: [1] | [2] | [10]
